# Source: PubChem BioAssay AID738 (SRMLSC, 2007)
# Hit rate of the full screen: of about 98,000 compounds, about 4,900 (5%) were called active. Cut-off read from the data, not from the text of the source: active = inhibition above about 30%; inactive = the rest. The list comes from a sample in which actives are over-represented; it also holds similar structures and randomly drawn compounds.
# Assay: growth inhibition of yeast control strain, primary screen, counter-screen for post-Golgi transport modulator project (AID 738)
# Conditions: efflux-deficient yeast background strain, growth absorbance A615, 16 h; at 10 µM; active compounds read high
row,SMILES,inhibition
1,Cc1ccc(NC(=S)NC(=O)c2ccc(-c3ccccc3)cc2)c(C)c1,0.3% (inactive)
2,CCOc1ccc(-c2cn(S(=O)(=O)c3cccc4nsnc34)nc2N)cc1,53.9% (active)
3,CCCc1nc2ccccc2c(C(=O)OCC(=O)c2ccc3c(c2)NC(=O)CO3)c1CC,2.23% (inactive)
4,CCCOc1ccccc1C1CC(=O)Nc2cc3c(cc21)OCO3 (centres undefined),34.1% (active)
5,CCn1c(/C=C/c2ccc([N+](=O)[O-])o2)nc2ccccc2c1=O,68% (active)
6,O=C(O)c1cnn2c(C(F)(F)F)cc(-c3ccccc3)nc12,-4.57% (inactive)
7,Cc1cccc(NC(=O)CN2CCCN(S(=O)(=O)c3ccc(Br)s3)CC2)c1,41.2% (active)
8,O=S(=O)(Nc1ccccn1)c1ccc(Oc2ccccc2)cc1,5.52% (inactive)
9,Cc1ccc(OCC(=O)N/N=C/c2ccncc2)cc1,7.69% (inactive)
10,CC(C)c1ccc(Nc2ncccc2C#N)cc1,7.46% (inactive)
11,COc1ccc(-c2noc(CSc3ccc(C)cc3)n2)cc1,4.57% (inactive)
12,Cc1cccc(NC(=O)CSc2nnc(NC(=O)CN3CCOCC3)s2)c1,-6.56% (inactive)
13,FC(F)(F)c1cc(-c2ccco2)nc(NCc2ccc(Cl)cc2)n1,25.8% (inactive)
14,Nc1ccccc1SCc1cc([N+](=O)[O-])cc2c1OCOC2,13.6% (inactive)
15,Cc1ccc(C(=O)N2CCCCCC2)cc1Br,16.6% (inactive)
16,O=c1c2ccccc2c(-c2ccc(Br)cc2)nn1Cc1ccccc1,12% (inactive)
17,O=C(CNS(=O)(=O)c1ccc(Br)s1)N1CCN(C(=O)c2ccco2)CC1,-3.81% (inactive)
18,Cc1[nH]n(-c2ccccc2)c(=O)c1CCOC(=O)c1ccc(C(F)(F)F)cc1,33.5% (active)
19,COCCNC(=O)COc1ccc(C)c(C)c1,-10.9% (inactive)
20,CSc1ccc(S(=O)(=O)NC2CCCCC2)cc1,10.7% (inactive)
21,O=C(C(NS(=O)(=O)c1cccc2nsnc12)c1ccccc1)N1CCN(c2ccccc2)CC1 (centres undefined),2.02% (inactive)
22,COc1ccc(Oc2c(Cl)cnn(-c3ccccc3)c2=O)cc1,-3.86% (inactive)
23,Cc1ccc(C(=O)Nc2c(C#N)c(C)c(C)n2Cc2ccccc2)cc1,17.1% (inactive)
24,O=C(CN1C(=O)NC2(CCCC2)C1=O)Nc1ccc(F)c(F)c1F,3.79% (inactive)
